# In article PMC7862700, “An all-to-all approach to the identification of sequence-specific readers for epigenetic DNA modifications on cytosine”:
# Assays:
# Experiment in all cases: DAPPL (digital affinity profiling via proximity ligation, sequencing); 10 mM Tris-HCl pH 7.5, 50 mM NaCl, 1 mM DTT, 4% glycerol, room temperature, 30 min; GST-TFs on glutathione beads, 16-mer random dsDNA library, 0.1% formaldehyde crosslink after washing; high values mean tight binding
# Settings in all cases: protein: recombinant; tags: N-terminal GST; dsDNA, one strand shown
# FLI1 = target: T1, FLI1 (Homo sapiens, UniProt Q01543 1-452)
# T1 sequence: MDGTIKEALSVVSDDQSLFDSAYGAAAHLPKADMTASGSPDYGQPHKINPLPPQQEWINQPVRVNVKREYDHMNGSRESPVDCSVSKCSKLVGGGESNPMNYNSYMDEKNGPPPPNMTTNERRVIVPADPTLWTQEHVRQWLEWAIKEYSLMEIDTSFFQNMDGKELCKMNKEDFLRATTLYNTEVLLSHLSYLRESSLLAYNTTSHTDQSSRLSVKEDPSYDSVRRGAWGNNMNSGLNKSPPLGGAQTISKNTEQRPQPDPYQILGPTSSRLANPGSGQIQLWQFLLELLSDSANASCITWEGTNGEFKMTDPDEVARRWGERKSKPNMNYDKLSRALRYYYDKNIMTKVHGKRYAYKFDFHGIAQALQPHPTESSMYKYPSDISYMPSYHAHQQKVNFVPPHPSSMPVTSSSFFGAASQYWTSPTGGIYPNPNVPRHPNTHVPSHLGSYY
# In short: (§1)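 GST fusions of human transcription factors were expressed in yeast and captured with glutathione beads. Once given DNA barcodes and pooled alongside a tag-only sample, they were incubated for 30 min at room temperature with 200 nmole of a random double-stranded 16-mer DNA library in Tris/NaCl/DTT/glycerol buffer, then washed, crosslinked (0.1% formaldehyde), proximity-ligated, PCR-amplified and sequenced on an Illumina NextSeq500. The binding signal of each hexamer is its read frequency for a factor divided by its frequency for the tag-only sample.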
# ELK1 = target: T2, ELK1 (Homo sapiens, UniProt P19419 1-428)
# T2 sequence: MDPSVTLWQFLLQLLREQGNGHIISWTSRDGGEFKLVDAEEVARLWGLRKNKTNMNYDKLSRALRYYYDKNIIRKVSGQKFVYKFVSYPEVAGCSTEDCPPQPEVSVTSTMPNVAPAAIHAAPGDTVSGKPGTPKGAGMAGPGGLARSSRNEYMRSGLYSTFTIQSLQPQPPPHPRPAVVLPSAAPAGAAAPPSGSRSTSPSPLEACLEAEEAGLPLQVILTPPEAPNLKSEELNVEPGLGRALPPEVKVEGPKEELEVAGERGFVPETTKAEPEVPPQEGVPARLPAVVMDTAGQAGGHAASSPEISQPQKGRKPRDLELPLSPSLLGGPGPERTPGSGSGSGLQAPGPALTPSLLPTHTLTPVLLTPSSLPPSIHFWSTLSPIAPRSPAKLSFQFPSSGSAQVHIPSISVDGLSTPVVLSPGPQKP
# In short: as §1
# GABPA = target: T3, GABPA (Homo sapiens, UniProt Q06546 1-454)
# T3 sequence: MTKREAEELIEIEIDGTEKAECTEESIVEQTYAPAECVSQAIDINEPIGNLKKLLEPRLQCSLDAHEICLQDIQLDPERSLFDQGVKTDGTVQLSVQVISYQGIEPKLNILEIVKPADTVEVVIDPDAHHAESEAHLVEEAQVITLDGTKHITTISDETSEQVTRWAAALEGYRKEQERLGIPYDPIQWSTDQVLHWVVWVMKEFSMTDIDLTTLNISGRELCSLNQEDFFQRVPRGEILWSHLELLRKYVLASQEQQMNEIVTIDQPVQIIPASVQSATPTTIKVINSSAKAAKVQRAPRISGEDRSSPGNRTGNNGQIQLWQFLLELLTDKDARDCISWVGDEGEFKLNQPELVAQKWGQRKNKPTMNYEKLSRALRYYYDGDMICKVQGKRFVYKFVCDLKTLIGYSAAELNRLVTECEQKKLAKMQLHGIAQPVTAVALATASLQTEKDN
# In short: as §1
# ERG = target: T4, ERG (Homo sapiens, UniProt P11308 1-479)
# T4 sequence: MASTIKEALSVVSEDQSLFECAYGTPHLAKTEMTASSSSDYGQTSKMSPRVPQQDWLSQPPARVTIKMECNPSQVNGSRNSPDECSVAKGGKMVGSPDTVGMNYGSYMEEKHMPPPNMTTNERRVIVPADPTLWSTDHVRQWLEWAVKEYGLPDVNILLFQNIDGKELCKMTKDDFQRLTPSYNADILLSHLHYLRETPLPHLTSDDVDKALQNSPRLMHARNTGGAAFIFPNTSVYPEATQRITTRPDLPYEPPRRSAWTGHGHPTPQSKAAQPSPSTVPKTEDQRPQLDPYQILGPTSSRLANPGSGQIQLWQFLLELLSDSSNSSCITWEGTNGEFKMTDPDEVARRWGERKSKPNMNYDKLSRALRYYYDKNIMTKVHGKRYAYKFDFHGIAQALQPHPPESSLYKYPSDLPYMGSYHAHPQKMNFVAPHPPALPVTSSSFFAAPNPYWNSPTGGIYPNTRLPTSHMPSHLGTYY
# In short: as §1
# ELF1 = ELF1 (Homo sapiens, UniProt P32519 1-619)
# In short: as §1
# EHF = target: T5, EHF (Homo sapiens, UniProt Q9NZC4 1-300)
# T5 sequence: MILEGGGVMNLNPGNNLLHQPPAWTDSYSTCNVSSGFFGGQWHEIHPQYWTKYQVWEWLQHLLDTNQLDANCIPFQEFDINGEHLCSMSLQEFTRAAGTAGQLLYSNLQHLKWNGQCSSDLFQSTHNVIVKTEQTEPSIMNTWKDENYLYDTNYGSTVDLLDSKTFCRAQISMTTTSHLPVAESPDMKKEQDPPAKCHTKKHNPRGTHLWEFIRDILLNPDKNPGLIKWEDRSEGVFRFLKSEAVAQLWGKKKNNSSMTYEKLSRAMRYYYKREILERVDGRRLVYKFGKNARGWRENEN
# In short: as §1
# SPI1 = SPI1 (Homo sapiens, UniProt P17947 1-270)
# In short: as §1
# SPIB = SPIB (Homo sapiens, UniProt Q01892 1-262)
# In short: as §1
# ELK3 = target: T6, ELK3 (Homo sapiens, UniProt P41970 1-407)
# T6 sequence: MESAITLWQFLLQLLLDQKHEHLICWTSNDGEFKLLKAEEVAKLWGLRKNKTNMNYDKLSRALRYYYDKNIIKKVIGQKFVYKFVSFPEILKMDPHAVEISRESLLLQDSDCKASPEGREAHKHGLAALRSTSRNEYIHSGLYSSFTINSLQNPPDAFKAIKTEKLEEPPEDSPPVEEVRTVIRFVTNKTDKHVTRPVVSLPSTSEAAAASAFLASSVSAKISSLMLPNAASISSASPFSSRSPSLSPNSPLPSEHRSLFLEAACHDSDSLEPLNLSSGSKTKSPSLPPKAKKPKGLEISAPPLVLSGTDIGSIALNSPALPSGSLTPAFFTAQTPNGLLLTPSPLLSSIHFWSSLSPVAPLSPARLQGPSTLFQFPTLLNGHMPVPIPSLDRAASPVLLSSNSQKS
# In short: as §1
# Chain of SPIB (Q01892 whole entry): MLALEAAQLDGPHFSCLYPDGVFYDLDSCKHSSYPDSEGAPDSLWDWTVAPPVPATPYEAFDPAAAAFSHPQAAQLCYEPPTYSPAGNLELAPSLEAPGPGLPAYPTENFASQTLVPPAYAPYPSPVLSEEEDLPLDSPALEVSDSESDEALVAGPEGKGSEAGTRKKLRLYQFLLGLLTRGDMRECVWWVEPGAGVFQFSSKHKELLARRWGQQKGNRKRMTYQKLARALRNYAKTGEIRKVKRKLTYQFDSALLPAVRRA
# Chain of ELF1 (P32519 whole entry): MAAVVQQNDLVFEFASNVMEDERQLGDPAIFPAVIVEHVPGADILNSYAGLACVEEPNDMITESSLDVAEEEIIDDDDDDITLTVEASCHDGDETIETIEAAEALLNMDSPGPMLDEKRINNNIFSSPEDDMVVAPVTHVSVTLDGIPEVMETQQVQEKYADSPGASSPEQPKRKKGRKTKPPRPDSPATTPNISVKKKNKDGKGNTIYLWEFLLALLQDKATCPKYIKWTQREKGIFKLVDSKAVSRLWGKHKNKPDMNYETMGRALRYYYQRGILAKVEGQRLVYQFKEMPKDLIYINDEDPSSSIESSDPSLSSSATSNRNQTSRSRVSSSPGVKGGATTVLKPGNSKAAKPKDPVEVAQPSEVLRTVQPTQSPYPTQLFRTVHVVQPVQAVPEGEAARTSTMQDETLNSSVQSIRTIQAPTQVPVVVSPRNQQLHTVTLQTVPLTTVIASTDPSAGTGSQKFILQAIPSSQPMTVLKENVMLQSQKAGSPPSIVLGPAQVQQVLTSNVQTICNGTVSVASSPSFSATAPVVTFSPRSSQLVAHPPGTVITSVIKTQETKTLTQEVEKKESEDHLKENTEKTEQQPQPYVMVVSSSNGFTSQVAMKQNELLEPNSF
sequence,measurement,setting,value
GATTCC,binding signal,FLI1,"1.19 fold enrichment (6-mer frequency, TF over GST control)"
same,binding signal,ELK1,"1.05 fold enrichment (6-mer frequency, TF over GST control)"
same,binding signal,GABPA,"1.08 fold enrichment (6-mer frequency, TF over GST control)"
same,binding signal,ERG,"1.2 fold enrichment (6-mer frequency, TF over GST control)"
same,binding signal,ELF1,"1.18 fold enrichment (6-mer frequency, TF over GST control)"
same,binding signal,EHF,"1.15 fold enrichment (6-mer frequency, TF over GST control)"
same,binding signal,SPI1,"1.14 fold enrichment (6-mer frequency, TF over GST control)"
same,binding signal,SPIB,"1.16 fold enrichment (6-mer frequency, TF over GST control)"
same,binding signal,ELK3,"1.17 fold enrichment (6-mer frequency, TF over GST control)"
